Assay results: the supplement of paper PMC3414501;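 active = score above 5; some higher scores were not called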
Where a name gives a salt, the structure may show the parent alone.

The molecules below were run on S. cerevisiae SK1 pCDA2-eGFP (USY613), sporulating (assay: CDA2-GFP sporulation assay sensitivity score (z-score vs DMSO controls); higher = stronger inhibition of sporulation, active = hit call of the paper).

CDA2-GFP sporulation assay sensitivity score, inactive:
CNC(=C[N+](=O)[O-])NCCSCc1csc(CN(C)C)n1 [Nizatidine] (stock concentration (mM, diluted 1:100): 10) -0.14
COCCOC(=O)C1=C(C)NC(C)=C(C(=O)OC(C)C)C1c1cccc([N+](=O)[O-])c1 (stereo unspecified) [Nimodipine] (stock concentration (mM, diluted 1:100): 10) 0.44
CC(=O)OCC(=O)NCCCOc1cccc(CN2CCCCC2)c1 [Roxatidine acetate hydrochloride] (stock concentration (mM, diluted 1:100): 9.1) 0.57
CC(C)(C)C(O)/C=C/c1ccc2c(c1)OCO2 (stereo unspecified) [Stiripentol] (stock concentration (mM, diluted 1:100): 10) 5.09
CN1CCCC(n2nc(Cc3ccc(Cl)cc3)c3ccccc3c2=O)CC1 (stereo unspecified) [Azelastine hydrochloride] (stock concentration (mM, diluted 1:100): 9.1) 0.63
COc1ccc(CC(C)NCC(O)c2ccc(O)c(NC=O)c2)cc1 (stereo unspecified) [Formoterol fumarate dihydrate] (stock concentration (mM, diluted 1:100): 7) 0.41
CCN(CC)CC(=O)Nc1c(C)cccc1C [Lidocaine] (stock concentration (mM, diluted 1:100): 9.6) 0.09
Clc1cccc(Cl)c1NC1=NCCN1 [Clonidine] (stock concentration (mM, diluted 1:100): 10) -1.29
COc1cc2nc(N3CCN(C(=O)C4CCCO4)CC3)nc(N)c2cc1OC (stereo unspecified) [Terazosin] (stock concentration (mM, diluted 1:100): 9.5) 3.45
CN[C@H]1CC[C@@H](c2ccc(Cl)c(Cl)c2)c2ccccc21 [Sertraline] (stock concentration (mM, diluted 1:100): 9) -0.26
COc1ccc2[nH]c([S+]([O-])Cc3ncc(C)c(OC)c3C)nc2c1 (stereo unspecified) [Omeprazole] (stock concentration (mM, diluted 1:100): 10) 6.11
Cc1cccc(Nc2ccncc2S(=O)(=O)NC(=O)NC(C)C)c1 [Torasemide] (stock concentration (mM, diluted 1:100): 9.9) -0.45
CN(C)CCC[C@@]1(c2ccc(F)cc2)OCc2cc(C#N)ccc21 [Escitalopram oxalate] (stock concentration (mM, diluted 1:100): 7.9) 0.99
O=C1c2c(O)cc(O)cc2OC(c2ccc(O)c(O)c2)C1O (stereo unspecified) [Taxifolin] (stock concentration (mM, diluted 1:100): 10.1) -0.02
OCCN1CCN(CCCN2c3ccccc3Sc3ccc(C(F)(F)F)cc32)CC1 [Fluphenazine hydrochloride] (stock concentration (mM, diluted 1:100): 10) -0.3
COc1cc(/C=C/c2ccc(O)cc2)cc(OC)c1 [Pterostilbene] (stock concentration (mM, diluted 1:100): 10) -2.39
c1ccc(-c2ccc(C(c3ccccc3)n3ccnc3)cc2)cc1 (stereo unspecified) [Bifonazole] (stock concentration (mM, diluted 1:100): 10) 0.04
C[C@@H]1C[C@H]2[C@@H]3CCC4=CC(=O)C=C[C@]4(C)[C@@]3(F)[C@@H](O)C[C@]2(C)[C@H]1C(=O)CO [Desoximetasone] (stock concentration (mM, diluted 1:100): 10) 0.62
CO[C@H]1O[C@@H]2O[C@@]3(C)CC[C@H]4[C@H](C)CC[C@@H]([C@H]1C)[C@@]24OO3 [Artemether] (stock concentration (mM, diluted 1:100): 10) 7.92
O=C1[C@H]2CCCC[C@H]2C(=O)N1CCCCN1CCN(c2nsc3ccccc23)CC1 [Perospirone hydrochloride] (stock concentration (mM, diluted 1:100): 9.4) 2.69
CCN1CCC[C@H]1CNC(=O)c1cc(S(N)(=O)=O)ccc1OC [Levosulpiride] (stock concentration (mM, diluted 1:100): 10) 0.11
